This is an account of results in PubChem BioAssay (EPA / NIEHS).

A short description of assay [1]: ATG_XTT_Cytotoxicity: Cytotoxicity Assessment in the Attagene TRANS-FACTORIAL HepG2 Assay (AID 2283584).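 For AC50: cells exposed to compound for 24 h before reading; active means loss of viability signal versus DMSO baseline.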 The method, boiled down:
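HepG2 human liver cells, transiently transfected with multiple GAL4-UAS reporter units, were dosed and read at 24 h by XTT as cell number. Loss of signal was fitted relative to DMSO negative control baseline.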

The nature of assay [2]: TOX21_p53_BLA_p2_viability: Viability Assessment in the Tox21 HCT-116 p53 Agonism Beta-lactamase Assay, Phase 2 (AID 2283591).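 Note: compound exposure lasted 16 h at 37 °C; actives lower the ATP signal meaning cytotoxicity.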 In a few lines: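 HCT-116 p53-bla cells (4000/well) rested 5 h at 37C, then received compounds in DMSO (217-fold dilution) for 16 h at 37C, 5% CO2. After the CCF4 read, CellTiter-Glo was added; ATP luminescence was read after 30 min at room temperature.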

Assay [3] has as its target Cellular tumor antigen p53 (Homo sapiens) (UniProt P04637). The assay can be described thus: TOX21_p53_BLA_p2_ratio: Tox21 HCT-116 p53 Agonism Beta-lactamase Assay, Ratio, Phase 2 (AID 2283592). In a few lines: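 HCT116 cells carrying a p53-responsive beta-lactamase reporter were plated, incubated 5 h at 37C, then dosed with compounds in DMSO (217-fold dilution) for 16 h. CCF4-AM substrate was added for 2 h at room temperature; the 460/530 nm emission ratio gave gain-of-signal activity relative to DMSO.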

Assay [4] in a line: TOX21_p53_BLA_p3_viability: Viability Assessment in the Tox21 HCT-116 p53 Agonism Beta-lactamase Assay, Phase 3 (AID 2283593).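 Note: cells exposed to compound for 16 h before reading.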 The method, boiled down:
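HCT-116 cells (4000/well) rested 5 h at 37C, then got DMSO compounds by pin tool (217-fold dilution) for 16 h at 37C, 5% CO2. After the bla read, CellTiter-Glo was added and luminescence read at 30 min, room temperature.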

Assay [5] deals with Cellular tumor antigen p53 (Homo sapiens) (UniProt P04637). The assay can be described thus: TOX21_p53_BLA_p3_ratio: Tox21 HCT-116 p53 Agonism Beta-lactamase Assay, Ratio, Phase 3 (AID 2283596). In a few lines: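 HCT116 p53-bla cells (4000/well) given compound in DMSO (217-fold dilution) after 5 h, incubated 16 h at 37C. CCF4-AM substrate 2 h at room temperature; 460/530 nm emission ratio, gain fitted against DMSO.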

Assay [6] is described as follows: TOX21_p53_BLA_p4_viability: Viability Assessment in the Tox21 HCT-116 p53 Agonism Beta-lactamase Assay, Phase 4 (AID 2283597).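 Note: hits lower the luminescence signal meaning cytotoxicity.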 In a few lines:
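HCT116 p53-bla cells (4000/well) rested 5 h at 37C, then received compounds in DMSO (217-fold dilution) for 16 h at 37C, 5% CO2. CellTiter-Glo was added after the CCF4-AM read, and luminescence was read after 30 min at room temperature.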

For assay [7], the target named is Cellular tumor antigen p53 (Homo sapiens) (UniProt P04637). Nature of the assay: TOX21_p53_BLA_p5_ratio: Tox21 HCT-116 p53 Agonism Beta-lactamase Assay, Ratio, Phase 5 (AID 2283599). The method, boiled down: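 HCT-116 cells carrying a p53-inducible beta-lactamase reporter were seeded at 4000 cells/well and dosed after 5 h with compound in DMSO (217-fold dilution). After 16 h at 37C, CCF4-AM substrate was added for 2 h, and the 460/530 nm emission ratio was scored as gain-of-signal versus DMSO.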

For assay [8] the target is unchanged. Nature of the assay: TOX21_p53_BLA_p4_ratio: Tox21 HCT-116 p53 Agonism Beta-lactamase Assay, Ratio, Phase 4 (AID 2283601). In a few lines:
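HCT116 cells carrying an inducible beta-lactamase reporter were plated at 4000 cells/well, rested 5 h, then exposed to compounds in DMSO (217-fold dilution) for 16 h at 37C. CCF4-AM substrate was loaded 2 h at room temperature; 460/530 nm emission ratio scored gain-of-signal versus DMSO.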

A short description of assay [9]: TOX21_p53_BLA_p5_viability: Viability Assessment in the Tox21 HCT-116 p53 Agonism Beta-lactamase Assay, Phase 5 (AID 2283600). The method, boiled down: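 Cells were plated at 4000/well, rested 5 h at 37C, then given compounds in DMSO (217-fold dilution) for 16 h at 37C, 5% CO2. Following the CCF4-AM beta-lactamase read, CellTiter-Glo was added and luminescence was read after 30 min at room temperature.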

Molecules are shown by their SMILES. “And” between values parts separate entries of the source, which are not always exact repeats. Equal values may be shown once. Records with an inconclusive call do not appear. The source made the active and inactive calls. Rule for the calls: active = hit-call score of the fitted dose curve at least 0.9, where 1 is the maximum; inconclusive = response in the unintended direction; inactive = score below 0.9.

Cellular tumor antigen p53 (Homo sapiens), sequence (P04637 whole entry, looked up): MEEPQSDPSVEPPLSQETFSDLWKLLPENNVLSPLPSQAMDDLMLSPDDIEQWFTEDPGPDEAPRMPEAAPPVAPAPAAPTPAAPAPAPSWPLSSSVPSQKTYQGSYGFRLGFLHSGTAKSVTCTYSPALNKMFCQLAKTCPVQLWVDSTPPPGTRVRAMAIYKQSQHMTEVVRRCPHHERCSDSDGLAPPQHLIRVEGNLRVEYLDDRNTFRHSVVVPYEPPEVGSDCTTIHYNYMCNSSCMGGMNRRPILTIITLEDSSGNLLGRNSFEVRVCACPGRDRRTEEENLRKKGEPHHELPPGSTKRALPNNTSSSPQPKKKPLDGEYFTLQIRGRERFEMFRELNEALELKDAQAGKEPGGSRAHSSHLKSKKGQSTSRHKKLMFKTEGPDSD

Regarding `CCCCCCOC(=O)CCC`, the call in assay [1], in assay [2], in assay [3], in [4], in assay [5] and in assay [6] was inactive. Besides, the result in assay [7] and in assay [8] was inactive.

In the case of `CCCCCCCCCC(C)C=O` (centres undefined), the molecule was classed as inactive in assay [1], in assay [2], in [3], in assay [4], in assay [5] and in assay [7]. Also, the outcome in [9] and in assay [8] was inactive.

For the molecule `NC(=S)NNC(N)=S`, the outcome in assay [1], in [2], in assay [3], in assay [4], in [5] and in [6] was inactive. Besides, the result in assay [7], in [9] and in [8] was inactive.

As for `O=C1OC(=O)c2c(Cl)c(Cl)c(Cl)c(Cl)c21`, the result in assay [1], in assay [2], in [3], in [4], in assay [5] and in [6] was inactive. Moreover, the outcome in assay [7], in [9] and in assay [8] was inactive.

For `OCCOCCN1CCN(C2=Nc3ccccc3Sc3ccccc32)CC1`, the molecule was classed as inactive in assay [1], in [2], in assay [3], in [4], in assay [5] and in assay [6]. The outcome in assay [7] and in assay [8] was inactive.

For `CC1(C)O[C@@H]2[C@@H](CO[C@@]3(COS(N)(=O)=O)OC(C)(C)O[C@@H]23)O1`, the molecule was called inactive in [1], in [2], in assay [3], in assay [4], in [5] and in [6]. The result in assay [9] and in assay [8] was inactive.

As for `O=C1c2ccccc2C(=O)c2c(O)ccc(O)c21`, the outcome in assay [1], in assay [2], in assay [3], in [4], in [5] and in assay [6] was inactive. The outcome in assay [7] and in [8] was inactive.

As to `CCCC(C)=O`, the result in assay [1], in assay [2], in [3], in assay [4], in [5] and in [6] was inactive. Moreover, the result in [7], in assay [9] and in assay [8] was inactive.

Consider `Cc1ncc[nH]1`, for which the outcome in assay [1], in assay [2], in [3], in assay [4], in [5] and in assay [6] was inactive. Besides, the outcome in assay [7] and in assay [8] was inactive.

One may read the AC50 as the midpoint of the concentration-response curve, whichever way the signal moves. For the molecule `CCCCCCCCCCCCCCN(CCO)CCO`, in [1], the AC50 is 28.3 µM (active). The result in [2], in assay [3], in assay [4], in assay [5], in assay [6] and in assay [9] was inactive. Moreover, the result in [8] was inactive.

Turning to `COCCOC(=O)c1ccccc1C(=O)OCCOC`, the outcome in assay [1], in assay [2], in [3], in assay [4], in assay [5] and in [6] was inactive. Further, the result in [7], in assay [9] and in assay [8] was inactive.

As for `C=CCCCCCCCCCC`, the molecule was called inactive in assay [1], in [2], in [3], in [4], in assay [5] and in assay [7]. For the same molecule, the result in assay [9] and in assay [8] was inactive.

In the case of `CCCCCCCCC=CCCCCCCCC1=NCCN1CCO`, the AC50 was 16.1 µM (active) in assay [1]; 46.1 µM (active) in assay [2]; 77.4 µM (active) in assay [4]; 87.1 µM (active) in [5]; 86.4 µM (active) in [6]; 87.8 µM (active) in [8]. Besides, the outcome in assay [3], in assay [7] and in [9] was inactive.

`CCCCCCCC(=O)OCC(O)CO` (centres undefined): the call in [1], in assay [2], in assay [3], in assay [4], in [5] and in assay [6] was inactive. For the same molecule, the outcome in assay [7], in assay [9] and in assay [8] was inactive.

In the case of `Cc1cc(C)nc(NS(=O)(=O)c2ccc(N)cc2)n1`, the call in [1], in [2], in [3], in assay [4], in assay [5] and in assay [6] was inactive. Moreover, the result in [7], in assay [9] and in assay [8] was inactive.

Regarding `CCCCCCCCc1ccc(S(=O)(=O)O)cc1`, the molecule was called inactive in assay [1], in assay [2], in assay [3], in assay [4], in [5] and in [7]. In addition, the molecule was classed as inactive in assay [9] and in assay [8]. Further, the half-maximal activity concentration (AC50) in [6] was 33.7 µM (active).

On to `CC(=O)O[C@@H]1CC2CCC1(C)C2(C)C` (some centres undefined), for which the molecule was called inactive in [1], in assay [2], in [3], in assay [4], in [5] and in [7]. In addition, the call in [9] and in [8] was inactive.

As for `CCCCCc1ccco1`, the molecule was called inactive in assay [1], in assay [2], in [3], in [5], in assay [6] and in [7]. Besides, the call in [9] and in [8] was inactive. In assay [4], the AC50 is 58 µM (active).

Consider `CCCCN(CCCC)C(=O)N(CCCC)CCCC`, for which the molecule was classed as inactive in assay [1], in [2], in assay [3], in [4], in assay [5] and in assay [7]. Also, the molecule was called inactive in assay [9] and in assay [8].

Regarding `COc1cc([C@@H]2c3cc4c(cc3[C@@H](O[C@@H]3O[C@@H]5CO[C@@H](C)O[C@H]5[C@H](O)[C@H]3O)[C@H]3COC(=O)[C@H]23)OCO4)cc(OC)c1O`, the molecule was called inactive in [1], in assay [2], in assay [4] and in assay [9]. In addition, the AC50 is 1.36 µM (active) and 3.57 µM (active) in assay [3]; 852 nM (active) and 3.18 µM (active) in assay [5]; 2.56 µM (active) and 4.83 µM (active) in assay [7]; 6.18 µM (active) and 1.98 µM (active) in [8].
